Test results reported in PubChem BioAssay (NCI).
About 83,000 compounds went through this panel and 20% of them were active in at least one assay; those are over-represented in the sample as a whole.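 Results are percent growth after 48 hours of single-concentration exposure. 100 means growth as in untreated cells, lower positive values show inhibition; negative values down to -100 show cell death.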 The source made the active and inactive calls. Rule for the calls: active = growth percent below 10; inactive = the rest.

Assays:
Test in all cases: NCI-60 one-dose screen, 48 h (100 = growth as untreated, 0 = no growth, -100 = all killed)
Settings in all cases: 10 µM unless noted
NCI-H23 lung = system: NCI-H23 lung
NCI-H226 lung = system: NCI-H226 lung
NCI-H322M lung = system: NCI-H322M lung
HOP-62 NSCLC = system: HOP-62 NSCLC
NCI-H460 lung = system: NCI-H460 lung
HOP-92 NSCLC = system: HOP-92 NSCLC
NCI-H522 lung = system: NCI-H522 lung
A549/ATCC NSCLC = system: A549/ATCC NSCLC
786-0 renal = system: 786-0 renal
COLO 205 colon = system: COLO 205 colon
DU-145 prostate = system: DU-145 prostate
K-562 leukemia = system: K-562 leukemia
MALME-3M melanoma = system: MALME-3M melanoma
MDA-MB-231 breast = system: MDA-MB-231 breast
RXF 393 renal = system: RXF 393 renal
SF-268 CNS = system: SF-268 CNS
SF-295 CNS = system: SF-295 CNS
SF-539 CNS = system: SF-539 CNS
UACC-257 melanoma = system: UACC-257 melanoma
M14 melanoma = system: M14 melanoma

Measured: growth

COc1cc(OC)cc(C(=O)Nc2cc(-c3cccnc3)nc(NCCCN3CCOCC3)n2)c1
inactive: NCI-H23 lung 91.7% | NCI-H226 lung 85.7% | NCI-H322M lung 90.9% | HOP-62 NSCLC 87.8% | NCI-H460 lung 95.3% | HOP-92 NSCLC 67.7% | NCI-H522 lung 92% | A549/ATCC NSCLC 92.6% | 786-0 renal 84% | COLO 205 colon 94.3% | DU-145 prostate 104% | K-562 leukemia 74.1% | MALME-3M melanoma 110% | MDA-MB-231 breast 79.6% | RXF 393 renal 93.9% | SF-268 CNS 94.1% | SF-295 CNS 101% | SF-539 CNS 91.1% | UACC-257 melanoma 88.6% | M14 melanoma 104%

CC(C)C1=NOC(=O)C1=Cc1cn(-c2ccccc2)nc1-c1ccc(Cl)cc1
inactive: NCI-H23 lung 84.8% | NCI-H226 lung 92.6% | NCI-H322M lung 93.9% | HOP-62 NSCLC 92.4% | NCI-H460 lung 85.3% | HOP-92 NSCLC 86.9% | NCI-H522 lung 80.8% | A549/ATCC NSCLC 100% | 786-0 renal 80.7% | COLO 205 colon 99.6% | DU-145 prostate 94.3% | K-562 leukemia 42.8% | MALME-3M melanoma 93.2% | MDA-MB-231 breast 97% | RXF 393 renal 58.2% | SF-268 CNS 99.3% | SF-295 CNS 96.9% | SF-539 CNS 75.9% | UACC-257 melanoma 105% | M14 melanoma 76.4%

Cc1cc(C)c(O)c(CNCCCNCc2cc(C)cc(C)c2O)c1
active: COLO 205 colon 9.05% | MALME-3M melanoma -65.9% | SF-539 CNS -11.8% | UACC-257 melanoma 4.87% | M14 melanoma -65.8%
inactive: NCI-H23 lung 81.7% | NCI-H226 lung 91.4% | NCI-H322M lung 45.7% | HOP-62 NSCLC 74.9% | NCI-H460 lung 40.7% | HOP-92 NSCLC 40.5% | NCI-H522 lung 42.4% | A549/ATCC NSCLC 78.8% | 786-0 renal 80% | DU-145 prostate 87.8% | K-562 leukemia 15.3% | MDA-MB-231 breast 35.8% | RXF 393 renal 47.9% | SF-268 CNS 74.7% | SF-295 CNS 30.3%

Cc1cccc(C[C@H](NC(=O)Nc2ccc(Cl)cc2F)C(=O)N[C@@H]2C(=O)N3C[C@H](O)C[C@H]3C(=O)N3CCCC[C@H]3C(=O)N[C@@H](C)C(=O)N3C[C@H](C)C[C@H]3C(=O)O[C@H]2C)c1
inactive: NCI-H23 lung 25.7% | NCI-H226 lung 20.9% | NCI-H322M lung 34% | HOP-62 NSCLC 24% | NCI-H522 lung 14.7% | A549/ATCC NSCLC 17.9% | 786-0 renal 11% | DU-145 prostate 15.1% | K-562 leukemia 12.5% | SF-268 CNS 11.6% | UACC-257 melanoma 14.9%
active: NCI-H460 lung 2.42% | HOP-92 NSCLC -7.02% | COLO 205 colon -30.9% | MALME-3M melanoma 7.7% | MDA-MB-231 breast -32.6% | RXF 393 renal -18.1% | SF-295 CNS -21.3% | SF-539 CNS 7.42% | M14 melanoma 3.02%

[2H]C1([2H])CCN(C(=O)C2CC2)c2cc(NS(=O)(=O)c3ccc(-c4cccc(C(N)=O)c4)cc3)ccc21
inactive: NCI-H23 lung 44% | NCI-H226 lung 61.1% | NCI-H322M lung 64.6% | HOP-62 NSCLC 29.1% | NCI-H460 lung 17.3% | HOP-92 NSCLC 33.3% | NCI-H522 lung 14% | A549/ATCC NSCLC 45.2% | 786-0 renal 81.8% | COLO 205 colon 37.7% | DU-145 prostate 72% | K-562 leukemia 20.7% | MALME-3M melanoma 39.6% | MDA-MB-231 breast 42.3% | RXF 393 renal 48.4% | SF-268 CNS 51.9% | SF-295 CNS 19.8% | SF-539 CNS 23.4% | UACC-257 melanoma 47.7% | M14 melanoma 86.4%

O=[N+]([O-])c1cc([N+](=O)[O-])c(C(F)(F)F)cc1NN=C(c1ccc(O)cc1)c1ccc(O)cc1
active: NCI-H23 lung -15.7% | HOP-62 NSCLC -55.4% | NCI-H460 lung -37.8% | NCI-H522 lung -61.5% | A549/ATCC NSCLC -60.4% | 786-0 renal -27.5% | COLO 205 colon -11% | RXF 393 renal -57.8% | SF-539 CNS -64.7% | UACC-257 melanoma -61% | M14 melanoma -47.8%
inactive: NCI-H226 lung 78.6% | NCI-H322M lung 113% | HOP-92 NSCLC 108% | DU-145 prostate 114% | K-562 leukemia 103% | MALME-3M melanoma 117% | MDA-MB-231 breast 83.2% | SF-268 CNS 88% | SF-295 CNS 110%

CC[C@]12C=CCN3CC[C@@]4(c5ccc(OC)cc5N(C)[C@H]4[C@@](O)(C(=O)OC)[C@@H]1OC(=O)CCC(=O)N[C@H](Cc1c[nH]c4ccccc14)C(=O)OC)[C@@H]32
active: NCI-H23 lung -28% [100 µM] | NCI-H226 lung -37.2% [100 µM] | NCI-H322M lung -53.9% [100 µM] | HOP-62 NSCLC -7.11% [100 µM] | NCI-H460 lung -65.7% [100 µM] | HOP-92 NSCLC -56.7% [100 µM] | NCI-H522 lung -16.2% [100 µM] | A549/ATCC NSCLC -30.9% [100 µM] | 786-0 renal -47.1% [100 µM] | COLO 205 colon 0.36% [100 µM] | DU-145 prostate -49.9% [100 µM] | K-562 leukemia 5.85% [100 µM] | MALME-3M melanoma -68.8% [100 µM] | MDA-MB-231 breast -71% [100 µM] | RXF 393 renal -60.6% [100 µM] | SF-268 CNS -43% [100 µM] | SF-295 CNS -38.4% [100 µM] | SF-539 CNS -57.1% [100 µM] | UACC-257 melanoma -29.2% [100 µM] | M14 melanoma -32.8% [100 µM]
